Potency and activity, negative = inhibition data for 67 compounds are collected here from PubChem BioAssay AID2546 (National Center for Advancing Translational Sciences (NCATS), 2010).

In all, about 310,000 compounds went through this assay and about 11,000 (3.5%) were called active. Not shown: some 8% with an inconclusive outcome. Calls follow the shape of the dose curve; as a rule, active = well fitted inhibition curve with a large enough effect; inconclusive = small, poorly fitted or top-dose-only effect, or effect the other way; inactive = flat fitted curve, though single readings scatter. Shown is part of a subset that was picked to be rich in actives. Where a call stands in place of a potency, no number is given.
Potency is read from the fitted curve at half-maximal effect.

The nature of this assay: VP16 counterscreen qHTS for inhibitors of ROR gamma transcriptional activity.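 Also: Gal4-VP16 expression switched on by copper sulfate through the metallothionein promoter; nearly all actives have a fitted effect of over 50% in size.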 To be noted: Drosophila S2 Gal4-VP16 UAS-luciferase, luminescence, 20 h; series mostly up to 53.6 µM. For orientation: Counterscreens check selectivity or assay interference.
Consider `CCN(CC)S(=O)(=O)c1ccc(N2CCN(C)CC2)c(NC(=O)Nc2ccccc2F)c1`, for which the Potency result is “inactive”.

Take `COc1cccc(N(C(=O)c2snc(C(N)=O)c2N)C(C(=O)NCC2CCCO2)c2c[nH]c3ccccc23)c1` (configuration not stated): the Potency entry is “inactive”. On the same count and under the same terms, next, `N#CCSc1nc(-c2ccccc2)nc2ccc(F)cc12`: “inactive”; `CCCCCCCCn1c2c(c(=N)c3c1CCC3)CCCC2`: 2510 nM (active). As for `C/C(=N\c1nc2ccccc2n1C)c1cc(Cl)ccc1O`, the Potency result is “inactive”. `Cc1cccc(C(=O)Nc2nnc(Cc3c[nH]c4ccccc34)s2)c1`: the Potency result is “inactive”. For `CC(=O)[C@@]12O[C@@H]1C[C@H]1[C@@H]3CC[C@H]4C[C@@H](O)CC[C@]4(C)[C@H]3CC[C@@]12C`, the Potency result is “inactive”.

Consider `COC(=O)Cc1ccc(NC(=S)NCc2ccco2)cc1`, for which the Potency result was “inactive”. As for `O=C1C=C(c2ccc(Cl)cc2)C(=O)N1Nc1ccccc1`, the Potency was 3980 nM (active). In the case of `c1cnc(N2CCN(c3ccc4ccccc4n3)CC2)nc1`, the Potency result was “inactive”. The same measure, in the same setting: next, `c1ccc(CSCCc2ccncc2)cc1`: “inactive”; `COc1ccc(NC(=O)c2cc(-c3cc(OC)c(OC)c(OC)c3)nc3ccccc23)c(OC)c1`: “inactive”.

`Cc1cc2occ(CC(=O)NNC(=O)c3ccccc3F)c2cc1C`: the Potency result was “inactive”.

In the case of `C=C1/C(=C\C=C2\CCCC3(C)C2CCC3C(C)/C=C/C(O)C2CC2)CC(O)CC1O` (configuration not stated), the Potency is 12600 nM (active). As to `O=C(O)c1cccc(NC(=O)c2cc(-c3cccc(Cl)c3)nc3ccccc23)c1`, the Potency result is “inactive”. Still for that read-out and setting: as for `CC(NC(=O)C(=O)NN=C1CCC(C(C)(C)C)CC1)c1ccccc1` (configuration not stated), the entry is “inactive”; as for `Cn1c(-c2ccc(F)cc2)cnc1SCC(=O)NNC(=O)Cc1ccccc1`, “inactive”. Take `COc1ccc(CN2C(=O)C(C)S/C2=N/N=C/c2ccco2)cc1` (configuration not stated): the Potency entry is “inactive”. On the same count and under the same terms, next, `Cc1cc(C)cc(C(=O)OCC(=O)NCCNC(=O)COC(=O)c2cc(C)cc(C)c2)c1`: 89.1 nM (active); `CCOC(=O)C1CCCN(S(=O)(=O)c2ccc(-n3cnnn3)c(C)c2)C1` (configuration not stated): “inactive”; `O=C(CSCC(=O)Nc1cccc([N+](=O)[O-])c1)Nc1ccccc1`: “inactive”. On to `CCc1nnc(NC(=O)c2ccc(S(=O)(=O)NC3CCCCC3)cc2)s1`, for which the activity, negative = inhibition was 0.424% [at 0.365 µM] (inactive).

For `CCCn1nnnc1NCc1ccc(OC)cc1`, the Potency result was “inactive”. For the compound `OC(c1nc2ccccc2[nH]1)C(O)C(O)C(O)c1nc2ccccc2[nH]1` (configuration not stated), the Potency result was “inactive”. In the case of `CC1(C)C(c2cccs2)=[N+]([O-])C2(CCCCC2=O)N1O` (configuration not stated), the Potency result is “inactive”. For the compound `O=C(NCCc1cccc(F)c1)C1CCCN(c2nc3ccccc3s2)C1` (configuration not stated), the Potency entry was “inactive”. On the same count and under the same terms, as for `CC(C)(C)CC(C)(C)NCC(O)COCCOc1ccc(Br)cc1` (configuration not stated), the figure is 11200 nM (active); as for `CCOC(=O)[C@@H]1[C@H]2COc3ccc(Br)cc3[C@H]2N2C(=O)N(c3ccc(Cl)cc3)C(=O)[C@@]12C`, “inactive”. Regarding `Oc1ccc(Cl)cc1/C=N/c1nc2ccccc2[nH]1`, the Potency entry is “inactive”. For `COc1ccc(CCNC(=S)NC(=O)/C=C/c2ccc(C)cc2)cc1OC`, the Potency was 10000 nM (active). For `CCOC(=O)C(Cc1ccccc1)NC(=O)CCC(=O)c1ccc(OC)cc1` (configuration not stated), the Potency result was “inactive”. `COc1ccc(OC)c(CNC(=O)Cn2nc(C)c3c(C)n(-c4ccc(C)cc4)nc3c2=O)c1`: the Potency entry was “inactive”. In the case of `CCOC(=O)c1c(-c2ccc(C)cc2)csc1/N=C(\C)C1=C(O)c2ccccc2C1=O`, the Potency entry was “inactive”. On the same count and under the same terms, next, `COC(=O)C1=CN(c2ccc(F)c(F)c2)C=C(C(=O)OC)C1c1ccc([N+](=O)[O-])cc1`: “inactive”; `Cc1cc(O)cc(O)c1C(=O)Cc1cnn(-c2ccccc2)c1`: 355 nM (active). As for `Cc1ccc(C)c(N2CCN(S(=O)(=O)c3c(C)[nH]c(C)c3C(=O)N3CCCC3)CC2)c1`, the Potency result was “inactive”.

Regarding `CCC(CC)COC(=O)C1=C(C)NC(=O)NC1c1ccc([N+](=O)[O-])cc1` (configuration not stated), the Potency entry was “inactive”. Turning to `CCCC(=O)Nc1cccc(NC(=S)NC(=O)C(C)Oc2ccc(Cl)cc2Cl)c1` (configuration not stated), the Potency was 2820 nM (active). In the case of `O=C(Cc1c[nH]c2ccccc12)N/N=C/c1cccc(F)c1`, the Potency result is “inactive”. Consider `CCOC(=O)c1ccc(NC(=O)Cn2cnc3cc(C)c(C)cc32)cc1`, for which the Potency is 7080 nM (active). As to `Cn1c(=O)c2c(nc(NCc3ccccc3)n2CC(N)=O)n(C)c1=O`, the Potency result was “inactive”. As for `CC(=O)Oc1ccc(-c2cccc(C(=O)N3CCCCC3)c2)cc1`, the Potency result is “inactive”. As to `C/C(=N\Nc1nc2ccccc2[nH]1)c1cccs1`, the Potency is 6310 nM (active).

Regarding `COC(=O)C(C)Oc1ccc2c(c1)O/C(=C\c1cccc(Br)c1)C2=O` (configuration not stated), the Potency entry was “inactive”. On to `Cc1cc(N2CCCC2)n2nc(C)c(-c3ccccc3)c2n1`, for which the Potency result was “inactive”. Still for that read-out and setting: next, `CSCCC(NC(=O)c1ccc(=O)n(C)n1)c1nc2ccccc2[nH]1` (configuration not stated): “inactive”. Still for that read-out and setting: next, `CCCOc1ccc(Cc2c(Cl)nc(SC)nc2NC)cc1`: 7080 nM (active). The same measure, in the same setting: as for `Nc1nc(-c2ccccc2)cc(-c2ccccc2)n1`, the entry is “inactive”. As for `CCn1cc(CN2CCN(CC(C)(C)C)C(CCO)C2)c2ccccc21` (configuration not stated), the Potency result is “inactive”. With `Cc1ccc(Oc2cc(NC(=O)CCCn3nc(C)c([N+](=O)[O-])c3C)cc([N+](=O)[O-])c2)cc1`, the Potency was 1000 nM (active).

`Cc1ccsc1C(=O)N/N=C/c1ccc([N+](=O)[O-])cc1`: the Potency result was “inactive”. As for `CN(C)c1nc(=Nc2cccc(Cl)c2)ss1`, the Potency is 891 nM (active).

As to `CCOc1cccc(/C=N/NC(=S)NCCN2CCOCC2)c1O`, the Potency is 2240 nM (active).

Regarding `COC(=O)c1cc(S(=O)(=O)NCC2CCN(Cc3ccc(Cl)cc3)CC2)cn1C`, the Potency result was “inactive”. Consider `COc1ccc(/C=C/c2c(-c3cccc(C)c3)oc3ccc(-c4ccc5c(c4)OCO5)cc23)cc1`, for which the Potency result is “inactive”.

On to `CCOc1ccccc1NS(=O)(=O)c1c[nH]c(C(=O)OC)c1`, for which the Potency result is “inactive”.

Regarding `COc1ccc(CNS(=O)(=O)c2cc(-c3cc(C)no3)ccc2C(C)C)cc1`, the Potency result was “inactive”.

`COc1ccc(C(=O)NC(C)CCc2ccccc2)c(OC)c1` (configuration not stated): the Potency result is “inactive”. On to `O=C(c1cc(COc2ccc(F)c(F)c2)on1)N1CCOCC1`, for which the Potency entry was “inactive”. As for `CCCn1nnnc1NC(=O)COc1ccc(Cl)cc1C`, the Potency is 2000 nM (active). Same read-out and setting: next, `O=C(NCCCn1ccnc1)Nc1ccc(Cl)cc1Cl`: “inactive”.

Consider `Cc1csc(NC(=O)CSc2nnc(-c3cccnc3)o2)n1`, for which the Potency result was “inactive”. Regarding `Cc1nn(C)c(Cl)c1CN1CCC(Oc2ccc(C(=O)N3CCCC3)cc2)CC1`, the Potency entry is “inactive”. On the same count and under the same terms, next, `CCOC(=O)[C@H]1[C@H]2COc3cc(OC)ccc3[C@@H]2N2C(=O)N(c3ccc(Br)cc3)C(=O)[C@@]12C`: “inactive”; `CCOC(=O)C1(Cc2ccccc2C)CCCN(C(=O)CN2C(=O)CSC2=O)C1` (configuration not stated): “inactive”. `CCOC(=O)c1c(-c2cccc(C)c2)csc1NC(=O)c1c(-c2ccccc2)noc1C`: the Potency result is “inactive”.

For the compound `CN1C(=O)CN2CCc3ccccc3C2c2cc(Cl)ccc21` (configuration not stated), the Potency result was “inactive”.
